Laboratory results as given in the supplement of paper PMC6897291.

Assays:
U-2932 [1] = assay: growth inhibition by drug alone (1 - RLU/untreated control) (fraction); higher = stronger inhibition; settings: 177Lu-lilotomab satetraxetan 0 ug/ml
Summary of the method: (§1)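 With or without 18 h pretreatment by a radiolabelled anti-CD37 antibody conjugate (~600 MBq/mg; 0.5 µg/ml RIVA, 1 µg/ml U-2932), RIVA and U-2932 cells were washed and plated at 3,000 cells/well. Pre-printed compound doses were 10/100 nM for RIVA and 10/1,000 nM for U-2932. Growth inhibition uses RealTime-Glo RLU relative to the untreated no-drug wells. The calculation is 1 − RLU/mean of 48 such wells per plate, with reads daily from day 3 after 1 h at 37°C.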

RIVA [2] = assay: as above; settings: 177Lu-lilotomab satetraxetan 0 ug/ml
Summary of the method: as §1

U-2932 [3] = assay: growth inhibition by drug plus 177Lu-lilotomab satetraxetan (1 - RLU/untreated control) (fraction); higher = stronger inhibition; settings: 177Lu-lilotomab satetraxetan 1 ug/ml
Summary of the method: as §1

RIVA [4] = assay: as above; settings: 177Lu-lilotomab satetraxetan 0.5 ug/ml
Summary of the method: as §1

| SMILES | growth inhibition by drug alone (U-2932 [1]; 10 nM, time (day): 3) | growth inhibition by drug alone (U-2932 [1]; 10 nM, time (day): 4) | growth inhibition by drug alone (U-2932 [1]; 10 nM, time (day): 5) | growth inhibition by drug alone (U-2932 [1]; 10 nM, time (day): 6) | growth inhibition by drug alone (U-2932 [1]; 1000 nM, time (day): 3) | growth inhibition by drug alone (U-2932 [1]; 1000 nM, time (day): 4) | growth inhibition by drug alone (U-2932 [1]; 1000 nM, time (day): 5) | growth inhibition by drug alone (U-2932 [1]; 1000 nM, time (day): 6) | growth inhibition by drug alone (RIVA [2]; 10 nM, time (day): 3) | growth inhibition by drug alone (RIVA [2]; 10 nM, time (day): 4) | growth inhibition by drug alone (RIVA [2]; 10 nM, time (day): 5) | growth inhibition by drug alone (RIVA [2]; 10 nM, time (day): 6) | growth inhibition by drug alone (RIVA [2]; 100 nM, time (day): 3) | growth inhibition by drug alone (RIVA [2]; 100 nM, time (day): 4) | growth inhibition by drug alone (RIVA [2]; 100 nM, time (day): 5) | growth inhibition by drug alone (RIVA [2]; 100 nM, time (day): 6) | growth inhibition by drug plus 177Lu-lilotomab satetraxetan (U-2932 [3]; 10 nM, time (day): 3) | growth inhibition by drug plus 177Lu-lilotomab satetraxetan (U-2932 [3]; 10 nM, time (day): 4) | growth inhibition by drug plus 177Lu-lilotomab satetraxetan (U-2932 [3]; 10 nM, time (day): 5) | growth inhibition by drug plus 177Lu-lilotomab satetraxetan (U-2932 [3]; 10 nM, time (day): 6) | growth inhibition by drug plus 177Lu-lilotomab satetraxetan (U-2932 [3]; 1000 nM, time (day): 3) | growth inhibition by drug plus 177Lu-lilotomab satetraxetan (U-2932 [3]; 1000 nM, time (day): 4) | growth inhibition by drug plus 177Lu-lilotomab satetraxetan (U-2932 [3]; 1000 nM, time (day): 5) | growth inhibition by drug plus 177Lu-lilotomab satetraxetan (U-2932 [3]; 1000 nM, time (day): 6) | growth inhibition by drug plus 177Lu-lilotomab satetraxetan (RIVA [4]; 10 nM, time (day): 3) | growth inhibition by drug plus 177Lu-lilotomab satetraxetan (RIVA [4]; 10 nM, time (day): 4) | growth inhibition by drug plus 177Lu-lilotomab satetraxetan (RIVA [4]; 10 nM, time (day): 5) | growth inhibition by drug plus 177Lu-lilotomab satetraxetan (RIVA [4]; 10 nM, time (day): 6) | growth inhibition by drug plus 177Lu-lilotomab satetraxetan (RIVA [4]; 100 nM, time (day): 3) | growth inhibition by drug plus 177Lu-lilotomab satetraxetan (RIVA [4]; 100 nM, time (day): 4) | growth inhibition by drug plus 177Lu-lilotomab satetraxetan (RIVA [4]; 100 nM, time (day): 5) | growth inhibition by drug plus 177Lu-lilotomab satetraxetan (RIVA [4]; 100 nM, time (day): 6) |
| --- | --- | --- | --- | --- | --- | --- | --- | --- | --- | --- | --- | --- | --- | --- | --- | --- | --- | --- | --- | --- | --- | --- | --- | --- | --- | --- | --- | --- | --- | --- | --- | --- |
| COc1ccc(-c2oc3cc(OC)ccc3c2C(=O)c2ccc(C#N)cc2)cc1 | 0.084 | 0.0751 | 0.0436 | -0.022 | -0.0181 | 0.0261 | -0.052 | -0.253 | -0.046 | -0.0513 | -0.124 | -0.374 | -0.0825 | -0.0731 | -0.0858 | -0.201 | -0.0286 | -0.00458 | 0.0392 | 0.0337 | -0.0968 | 0.0212 | 0.0134 | 0.0408 | 0.441 | 0.559 | 0.571 | 0.572 | 0.391 | 0.503 | 0.507 | 0.483 |
| COc1c(C)cnc(Cn2cnc3c(Cl)nc(N)nc32)c1C | 0.137 | 0.0945 | 0.017 | -0.0336 | 0.935 | 0.979 | 0.986 | 0.987 | -0.00355 | 0.0266 | -0.0608 | -0.277 | 0.0172 | 0.0454 | 0.0061 | -0.105 | -0.00351 | 0.0579 | 0.0581 | 0.132 | 0.949 | 0.985 | 0.988 | 0.989 | 0.511 | 0.587 | 0.6 | 0.607 | 0.471 | 0.569 | 0.584 | 0.597 |
| Cc1[nH]c(/C=C2\C(=O)Nc3ccc(S(=O)(=O)Cc4c(Cl)cccc4Cl)cc32)c(C)c1C(=O)N1CCC[C@@H]1CN1CCCC1 | -0.0448 | -0.0348 | -0.136 | -0.363 | -0.15 | -0.0937 | -0.118 | -0.0292 | -0.0942 | -0.161 | -0.228 | -0.375 | -0.272 | -0.354 | -0.323 | -0.456 | -0.098 | -0.0543 | -0.04 | 0.0103 | -0.291 | -0.156 | -0.125 | -0.00631 | 0.279 | 0.438 | 0.464 | 0.487 | 0.246 | 0.384 | 0.381 | 0.376 |
| CC(C)c1ccc(Cn2ccc3c4c(N)nc(NC5CC5)nc4ccc32)cc1 | 0.155 | 0.138 | 0.0759 | 0.0356 | 0.976 | 0.977 | 0.982 | 0.985 | 0.0749 | 0.155 | 0.0828 | -0.0413 | 0.639 | 0.486 | 0.491 | 0.444 | 0.151 | 0.196 | 0.261 | 0.274 | 0.982 | 0.983 | 0.986 | 0.989 | 0.658 | 0.702 | 0.716 | 0.712 | 0.787 | 0.778 | 0.786 | 0.799 |
| Cc1ccc(Nc2nccc(N(C)c3ccc4c(C)n(C)nc4c3)n2)cc1S(N)(=O)=O [Pazopanib] | 0.0671 | 0.059 | 0.0169 | -0.0275 | 0.0873 | 0.113 | 0.0564 | -0.194 | 0.149 | 0.0444 | -0.0206 | -0.258 | 0.117 | 0.0561 | 0.0246 | -0.0758 | 0.0594 | 0.0779 | 0.0787 | 0.118 | -0.00732 | 0.0799 | 0.0706 | 0.00785 | 0.437 | 0.548 | 0.557 | 0.564 | 0.418 | 0.47 | 0.488 | 0.477 |
| CCC(C)n1ncn(-c2ccc(N3CCN(c4ccc(OCC5COC(Cn6cncn6)(c6ccc(Cl)cc6Cl)O5)cc4)CC3)cc2)c1=O (centres undefined) [Itraconazole (Sporanox)] | 0.0829 | 0.0704 | 0.0582 | -0.11 | 0.0952 | 0.087 | 0.0678 | -0.00563 | -0.0197 | 0.0654 | -0.0473 | -0.325 | -0.037 | 0.0162 | 0.00541 | -0.0886 | 0.0224 | 0.0823 | 0.142 | 0.126 | 0.102 | 0.147 | 0.188 | 0.311 | 0.61 | 0.642 | 0.66 | 0.668 | 0.407 | 0.522 | 0.541 | 0.559 |
| COc1cc2c(cc1OC)CN(CCc1ccc(NC(=O)c3cccc4c(=O)c5cccc(OC)c5[nH]c34)cc1)CC2 [Elacridar] | -0.00987 | 0.00491 | 0.00725 | 0.0766 | 0.114 | 0.0649 | 0.000978 | -0.0858 | -0.196 | -0.178 | -0.24 | -0.531 | -0.21 | -0.258 | -0.283 | -0.457 | -0.0285 | 0.00551 | 0.0106 | 0.107 | 0.0477 | 0.0502 | 0.0374 | -0.0614 | 0.3 | 0.468 | 0.491 | 0.503 | 0.263 | 0.407 | 0.424 | 0.403 |
| COc1nc(C)cnc1NS(=O)(=O)c1cccnc1-c1ccc(-c2nnco2)cc1 [Zibotentan (ZD4054)] | -0.02 | -0.0119 | -0.0937 | -0.23 | -0.0348 | -0.00699 | -0.0784 | -0.143 | 0.00676 | -0.0294 | -0.0678 | -0.248 | -0.0338 | -0.0394 | -0.0583 | -0.115 | -0.0217 | 0.0145 | 0.00284 | 0.0711 | -0.0714 | 0.0154 | -0.0042 | -0.0452 | 0.387 | 0.514 | 0.537 | 0.542 | 0.388 | 0.485 | 0.494 | 0.461 |
| O=c1cc(N2CCOCC2)oc2c(-c3ccccc3)cccc12 | 0.0578 | 0.0496 | -0.0145 | -0.0318 | 0.0577 | 0.0696 | 0.0149 | -0.0509 | 0.12 | 0.0305 | -0.0125 | -0.181 | 0.0387 | 0.0134 | -0.0363 | -0.116 | 0.00353 | 0.0372 | 0.0314 | 0.0726 | 0.0169 | 0.0857 | 0.0428 | 0.0454 | 0.442 | 0.529 | 0.563 | 0.58 | 0.423 | 0.463 | 0.473 | 0.446 |
| COc1ccc(/C=C\c2cc(OC)c(OC)c(OC)c2)cc1O [Combretastatin A4] | 0.967 | 0.973 | 0.979 | 0.983 | 0.965 | 0.975 | 0.981 | 0.985 | 0.953 | 0.965 | 0.971 | 0.975 | 0.924 | 0.936 | 0.954 | 0.964 | 0.971 | 0.978 | 0.983 | 0.986 | 0.965 | 0.979 | 0.985 | 0.988 | 0.964 | 0.976 | 0.98 | 0.984 | 0.936 | 0.949 | 0.963 | 0.971 |
| CC[C@@H]1C(=O)N(C)c2cnc(Nc3ccc(C(=O)N[C@H]4CC[C@H](N5CCN(CC6CC6)CC5)CC4)cc3OC)nc2N1C(C)C [BI6727 (Volasertib)] | 0.335 | 0.327 | 0.308 | 0.37 | 0.962 | 0.975 | 0.98 | 0.982 | 0.23 | 0.19 | 0.153 | 0.0282 | 0.943 | 0.962 | 0.969 | 0.971 | 0.255 | 0.307 | 0.34 | 0.465 | 0.917 | 0.946 | 0.965 | 0.977 | 0.631 | 0.702 | 0.726 | 0.726 | 0.939 | 0.964 | 0.975 | 0.981 |
| OC[C@H]1O[C@@H](n2cnc3c2N=CNC[C@H]3O)C[C@@H]1O [Pentostatin] | 0.1 | 0.0372 | -0.116 | -0.114 | -0.0219 | -0.074 | -0.147 | -0.0984 | 0.0173 | -0.0212 | -0.109 | -0.624 | -0.427 | -0.321 | -0.314 | -0.387 | -0.00817 | 0.056 | 0.0512 | 0.0351 | 0.0728 | 0.0721 | 0.118 | 0.207 | 0.472 | 0.557 | 0.557 | 0.555 | 0.399 | 0.488 | 0.5 | 0.513 |
| Cc1ccc(-c2cc(C(F)(F)F)nn2-c2ccc(S(N)(=O)=O)cc2)cc1 [Celecoxib] | -0.0761 | -0.0572 | -0.00842 | 0.0336 | -0.0323 | -0.0104 | -0.0383 | -0.0538 | -0.101 | -0.129 | -0.153 | -0.237 | -0.0795 | -0.119 | -0.157 | -0.232 | -0.0503 | -0.0256 | 0.0111 | 0.161 | -0.109 | -0.0274 | 0.00456 | 0.0432 | 0.337 | 0.477 | 0.505 | 0.512 | 0.373 | 0.448 | – | – |
